What all share (design): scale not given: direction of the effect not stated beside the values
For experiment [1], the target named is Protein translocase subunit SecA (Escherichia coli (strain K12)) (UniProt P10408). The experiment in a line: Assay to Identify E. coli SecA ATPase Inhibitors. Conditions: 30 µM. The experiment is classed as functional.
For experiment [2], the target named is T1, Ubiquitin-activating enzyme e1, putative (Leishmania donovani (strain BPK282A1)) (UniProt E9BSI1).
T1 sequence (whole entry): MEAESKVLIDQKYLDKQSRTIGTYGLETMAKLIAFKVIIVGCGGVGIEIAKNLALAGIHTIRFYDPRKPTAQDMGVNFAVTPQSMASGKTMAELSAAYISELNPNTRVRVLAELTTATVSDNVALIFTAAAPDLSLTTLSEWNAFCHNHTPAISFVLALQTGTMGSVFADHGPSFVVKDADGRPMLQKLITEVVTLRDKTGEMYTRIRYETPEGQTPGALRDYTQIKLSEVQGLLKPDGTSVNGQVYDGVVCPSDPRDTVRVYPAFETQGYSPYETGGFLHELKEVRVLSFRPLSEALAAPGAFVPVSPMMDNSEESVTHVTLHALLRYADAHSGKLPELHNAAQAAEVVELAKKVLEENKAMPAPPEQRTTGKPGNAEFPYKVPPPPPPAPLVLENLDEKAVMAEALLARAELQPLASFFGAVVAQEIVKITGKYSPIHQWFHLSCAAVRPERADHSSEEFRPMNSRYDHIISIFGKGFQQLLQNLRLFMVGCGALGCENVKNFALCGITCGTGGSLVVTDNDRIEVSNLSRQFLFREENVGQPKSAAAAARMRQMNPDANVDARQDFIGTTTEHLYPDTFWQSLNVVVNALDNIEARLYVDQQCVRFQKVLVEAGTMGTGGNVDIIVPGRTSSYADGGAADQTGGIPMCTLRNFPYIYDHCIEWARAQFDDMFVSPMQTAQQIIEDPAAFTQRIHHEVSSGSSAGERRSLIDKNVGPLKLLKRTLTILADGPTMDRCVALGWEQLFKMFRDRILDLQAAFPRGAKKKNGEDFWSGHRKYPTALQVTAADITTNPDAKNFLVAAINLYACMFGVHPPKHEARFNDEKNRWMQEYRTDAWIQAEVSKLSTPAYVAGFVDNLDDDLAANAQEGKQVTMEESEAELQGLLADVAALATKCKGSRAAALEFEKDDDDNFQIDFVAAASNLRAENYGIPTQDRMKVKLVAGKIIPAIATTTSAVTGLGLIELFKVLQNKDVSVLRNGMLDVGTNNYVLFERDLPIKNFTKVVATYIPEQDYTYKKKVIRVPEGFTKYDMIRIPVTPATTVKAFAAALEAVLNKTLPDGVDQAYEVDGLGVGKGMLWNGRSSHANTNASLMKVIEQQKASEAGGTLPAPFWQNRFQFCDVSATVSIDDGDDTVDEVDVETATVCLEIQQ
Briefly: Leishmania donovani Ubiquitin Activating Enzyme (LdE1). It is filed as functional. As to conditions: 30 µM.

Experiment [3] deals with AMP-activated protein kinase, AMPK (Homo sapiens) (UniProt P54646+O43741+P54619+Q9UGJ0+Q9Y478+Q13131+Q9UGI9). The experiment in a line: AMP-dependent Kinase enzyme assay. An in vitro enzyme assay that detects ADP turnover that is directly proportional to AMPK activity. This uses naive AMPK that is activated during the assay with MK-8722. It is filed as functional. As to conditions: 30 µM.

Experiment [4] concerns the target Sialic acid-binding Ig-like lectin 9 (Homo sapiens) (UniProt Q9Y336). The experiment in a line: Hs-Siglec9 ALPHAscreen SOP 20170721. Conditions: 10 µM. For orientation: Alpha assays give light when donor and acceptor beads are brought close together.
The test system of another experiment is Trypanosoma cruzi. Briefly: Trypanosoma cruzi phosphomannomutase and mannose-1-phosphate guanylyltransferase assay. The experiment is classed as functional. As to conditions: 10 µM.
For experiment [5], the target named is T2, Arginase-2, mitochondrial (Homo sapiens) (UniProt P78540).
T2 sequence (whole entry): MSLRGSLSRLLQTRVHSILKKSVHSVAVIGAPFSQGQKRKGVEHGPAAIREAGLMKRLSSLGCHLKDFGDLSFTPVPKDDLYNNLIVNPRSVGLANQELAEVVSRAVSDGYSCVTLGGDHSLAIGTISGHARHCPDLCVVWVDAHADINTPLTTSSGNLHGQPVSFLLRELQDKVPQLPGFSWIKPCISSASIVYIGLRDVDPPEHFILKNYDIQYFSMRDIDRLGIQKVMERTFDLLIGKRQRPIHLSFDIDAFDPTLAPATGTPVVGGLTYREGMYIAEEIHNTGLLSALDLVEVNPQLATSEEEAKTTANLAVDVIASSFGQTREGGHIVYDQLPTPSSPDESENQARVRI
Briefly: in vitro enzyme assay to detect the production of urea directly proportional to the activity of Arginase II. Also: in the data most compounds retested in dose-response had high values. The experiment is classed as functional. Conditions: 33.3 µM.

For experiment [6], the target named is T3, Proteasome subunit beta (Trypanosoma cruzi) (UniProt O96673).
T3 sequence (whole entry): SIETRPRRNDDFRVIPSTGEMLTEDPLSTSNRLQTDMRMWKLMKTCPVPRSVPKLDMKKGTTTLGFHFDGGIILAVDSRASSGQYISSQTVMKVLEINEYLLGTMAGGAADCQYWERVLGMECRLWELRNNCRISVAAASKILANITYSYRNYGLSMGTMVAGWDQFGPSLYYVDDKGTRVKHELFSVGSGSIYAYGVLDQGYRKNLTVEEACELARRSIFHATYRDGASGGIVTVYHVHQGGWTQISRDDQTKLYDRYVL
The experiment in a line: Trypanosoma cruzi proteasome chymotrypsin-like activity (TcProtChymo) assay. Also: in the data most compounds retested in dose-response had high values. The experiment is classed as functional. Conditions: 9.37 µM.

The species entered for a further experiment is Homo sapiens. The experiment in a line: To identify inhibition of the IFN signalling (Jak-Stat) pathway via expression of an eGFP reporter gene under the control of an IFN-stimulated response element (ISRE) containing MxA promoter. The experiment is classed as functional. As to conditions: 30 µM.
The target in experiment [7] is T4, Tyrosyl-tRNA synthetase, putative (Trypanosoma cruzi (strain CL Brener)) (UniProt Q4DSP6).
T4 sequence (whole entry): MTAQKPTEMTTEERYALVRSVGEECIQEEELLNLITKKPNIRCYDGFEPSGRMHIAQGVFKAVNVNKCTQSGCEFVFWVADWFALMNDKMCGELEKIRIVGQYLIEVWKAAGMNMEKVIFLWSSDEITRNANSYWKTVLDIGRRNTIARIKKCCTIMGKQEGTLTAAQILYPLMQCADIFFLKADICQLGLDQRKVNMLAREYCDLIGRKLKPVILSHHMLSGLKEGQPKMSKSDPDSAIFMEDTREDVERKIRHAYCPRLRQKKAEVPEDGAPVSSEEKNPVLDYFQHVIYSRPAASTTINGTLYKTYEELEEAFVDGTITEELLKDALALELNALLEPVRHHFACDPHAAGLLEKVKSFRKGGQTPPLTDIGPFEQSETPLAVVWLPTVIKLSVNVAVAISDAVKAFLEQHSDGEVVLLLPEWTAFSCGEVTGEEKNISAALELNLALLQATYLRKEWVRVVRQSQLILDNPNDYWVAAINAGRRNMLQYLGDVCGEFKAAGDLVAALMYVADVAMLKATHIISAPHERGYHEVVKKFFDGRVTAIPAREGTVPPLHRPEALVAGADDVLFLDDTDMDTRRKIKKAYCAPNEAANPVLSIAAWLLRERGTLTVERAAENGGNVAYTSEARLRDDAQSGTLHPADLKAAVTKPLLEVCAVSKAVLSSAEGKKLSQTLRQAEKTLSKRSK
Briefly: Trypanosoma cruzi tyrosyl tRNA synthetase (TcYRS) _High Tyrosine SOP. Also: in the data most compounds retested in dose-response had high values. It is filed as functional. Conditions: 30 µM.

Experiment [8] has as its target T4, Tyrosyl-tRNA synthetase, putative (Trypanosoma cruzi (strain CL Brener)). Briefly: Trypanosoma cruzi tyrosyl tRNA synthetase (TcYRS) SOP. As to conditions: 30 µM. It is filed as functional.
The target of experiment [9] is Chromo domain-containing protein 1 (Saccharomyces cerevisiae (strain ATCC 204508 / S288c) (Baker's yeast)) (UniProt P32657). Briefly: ScCHD-1 Enzyme Inhibition Assay. Also: in the data most compounds retested in dose-response had high values. As to conditions: 30 µM. The experiment is classed as functional.

We go through 10 compounds from ChEMBL document CHEMBL3988442, “University of Dundee, Small-Polar-MMV Screening Library” (2021).

For some assays here: Measured potencies and affinities stand elsewhere.

Sequence of Sialic acid-binding Ig-like lectin 9 (Homo sapiens) (Q9Y336 whole entry): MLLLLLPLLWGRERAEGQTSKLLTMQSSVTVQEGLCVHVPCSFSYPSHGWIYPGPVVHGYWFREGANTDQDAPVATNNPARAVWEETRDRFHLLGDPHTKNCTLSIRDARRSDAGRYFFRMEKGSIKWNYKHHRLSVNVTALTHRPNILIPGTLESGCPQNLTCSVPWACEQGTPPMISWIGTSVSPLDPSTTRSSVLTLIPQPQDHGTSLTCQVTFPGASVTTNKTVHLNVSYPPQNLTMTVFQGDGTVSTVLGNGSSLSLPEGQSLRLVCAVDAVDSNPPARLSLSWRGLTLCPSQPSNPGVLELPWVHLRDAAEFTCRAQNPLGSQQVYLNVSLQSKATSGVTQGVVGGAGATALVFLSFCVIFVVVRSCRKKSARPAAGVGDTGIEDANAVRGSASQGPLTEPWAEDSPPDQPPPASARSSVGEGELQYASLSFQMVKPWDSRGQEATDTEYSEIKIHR
Sequence of Chromo domain-containing protein 1 (Saccharomyces cerevisiae (strain ATCC 204508 / S288c) (Baker's yeast)) (P32657 whole entry, the tested form may be a part): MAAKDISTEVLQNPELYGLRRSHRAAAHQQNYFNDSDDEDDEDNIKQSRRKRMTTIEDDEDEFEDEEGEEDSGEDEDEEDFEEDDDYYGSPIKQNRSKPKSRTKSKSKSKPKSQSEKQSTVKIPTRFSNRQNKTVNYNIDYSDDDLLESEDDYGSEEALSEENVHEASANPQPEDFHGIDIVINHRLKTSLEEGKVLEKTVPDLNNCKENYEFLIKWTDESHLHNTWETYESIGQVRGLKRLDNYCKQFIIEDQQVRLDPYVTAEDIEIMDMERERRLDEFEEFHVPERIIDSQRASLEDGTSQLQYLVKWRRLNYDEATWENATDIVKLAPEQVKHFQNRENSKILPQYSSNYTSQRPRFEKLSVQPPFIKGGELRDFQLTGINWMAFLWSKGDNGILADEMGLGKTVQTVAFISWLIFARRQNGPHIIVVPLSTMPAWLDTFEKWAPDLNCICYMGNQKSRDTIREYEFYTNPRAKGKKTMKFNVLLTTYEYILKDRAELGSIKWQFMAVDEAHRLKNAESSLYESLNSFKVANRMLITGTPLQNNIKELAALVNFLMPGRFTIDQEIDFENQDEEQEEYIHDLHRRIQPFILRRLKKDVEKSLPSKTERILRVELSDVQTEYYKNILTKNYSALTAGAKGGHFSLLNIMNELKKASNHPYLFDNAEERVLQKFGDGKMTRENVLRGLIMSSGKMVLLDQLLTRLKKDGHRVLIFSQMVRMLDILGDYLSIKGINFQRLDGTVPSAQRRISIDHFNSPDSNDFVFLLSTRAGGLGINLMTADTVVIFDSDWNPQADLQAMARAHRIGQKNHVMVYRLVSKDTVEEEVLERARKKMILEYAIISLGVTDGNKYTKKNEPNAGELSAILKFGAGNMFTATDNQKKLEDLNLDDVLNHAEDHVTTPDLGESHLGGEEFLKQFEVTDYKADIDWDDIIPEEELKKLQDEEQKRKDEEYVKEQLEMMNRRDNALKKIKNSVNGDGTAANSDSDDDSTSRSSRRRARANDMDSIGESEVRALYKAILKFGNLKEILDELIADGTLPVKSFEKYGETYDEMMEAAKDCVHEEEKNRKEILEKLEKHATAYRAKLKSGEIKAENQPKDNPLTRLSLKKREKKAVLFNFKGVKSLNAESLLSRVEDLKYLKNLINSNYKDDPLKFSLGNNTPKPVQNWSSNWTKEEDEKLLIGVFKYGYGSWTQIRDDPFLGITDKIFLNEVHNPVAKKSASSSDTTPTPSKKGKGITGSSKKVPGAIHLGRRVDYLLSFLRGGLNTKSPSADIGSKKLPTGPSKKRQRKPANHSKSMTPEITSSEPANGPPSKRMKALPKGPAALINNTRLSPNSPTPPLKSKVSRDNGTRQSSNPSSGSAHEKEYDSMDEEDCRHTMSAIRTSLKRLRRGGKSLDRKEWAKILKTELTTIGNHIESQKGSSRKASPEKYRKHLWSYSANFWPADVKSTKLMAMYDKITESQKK
Sequence of Protein translocase subunit SecA (Escherichia coli (strain K12)) (P10408 whole entry): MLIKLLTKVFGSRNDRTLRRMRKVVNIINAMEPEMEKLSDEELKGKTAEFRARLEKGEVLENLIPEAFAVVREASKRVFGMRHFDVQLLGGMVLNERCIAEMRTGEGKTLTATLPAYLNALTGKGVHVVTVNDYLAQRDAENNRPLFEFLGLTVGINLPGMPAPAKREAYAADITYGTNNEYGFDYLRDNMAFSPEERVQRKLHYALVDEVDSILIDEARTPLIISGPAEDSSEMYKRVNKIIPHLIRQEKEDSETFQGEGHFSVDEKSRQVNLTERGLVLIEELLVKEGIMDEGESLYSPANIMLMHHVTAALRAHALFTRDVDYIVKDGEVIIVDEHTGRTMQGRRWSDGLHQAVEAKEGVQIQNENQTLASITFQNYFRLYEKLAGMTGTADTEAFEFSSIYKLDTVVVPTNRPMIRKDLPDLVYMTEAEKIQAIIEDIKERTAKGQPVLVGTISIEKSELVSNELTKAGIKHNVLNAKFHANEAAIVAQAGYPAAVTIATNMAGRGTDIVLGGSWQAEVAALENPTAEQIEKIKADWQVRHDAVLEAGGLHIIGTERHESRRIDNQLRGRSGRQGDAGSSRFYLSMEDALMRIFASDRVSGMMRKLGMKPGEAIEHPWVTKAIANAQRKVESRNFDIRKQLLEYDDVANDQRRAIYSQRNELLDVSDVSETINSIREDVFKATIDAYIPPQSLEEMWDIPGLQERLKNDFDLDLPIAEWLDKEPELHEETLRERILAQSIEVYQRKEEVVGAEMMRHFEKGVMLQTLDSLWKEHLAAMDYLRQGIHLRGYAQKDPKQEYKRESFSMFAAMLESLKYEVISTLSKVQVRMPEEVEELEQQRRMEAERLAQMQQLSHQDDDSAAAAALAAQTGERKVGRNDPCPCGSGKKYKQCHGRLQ

`CC(C)CCC(C)NC(=O)c1ccc(OCC(N)=O)cc1` (stereo not given): the Percent Effect in [1] was 0.307%; in experiment [2], 10.8%; in experiment [3] it was -4.08%; in experiment [4], 5.06%; in the experiment on Trypanosoma cruzi, -2.7%; in [5], -1.43%. Moreover, the Percent Effect in experiment [6] was 10.5%; in the experiment listed under Homo sapiens it was 11.1%; in experiment [7] it was 5.82%; in experiment [8], 12.2%; in experiment [9] it was -4.44%.
For `Cc1nsc(NC(=O)N2CCC(C(C)(C)O)CC2)n1`, the Percent Effect is 1.56% in [1]; 5.41% in [2]; -3.48% in experiment [3]; -1.81% in experiment [4]; -8.11% with Trypanosoma cruzi; 1.74% in [5]. Also, the Percent Effect in [6] is 14.2%; in the experiment listed under Homo sapiens, 5.12%; in experiment [7] it was 1.07%; in [8], 6.17%; in [9], -3.72%.
Take `O=C(NCCN1CCNCC1)c1nc2ccccc2c(=O)[nH]1`: the Percent Effect is 3.26% in experiment [1]; 9.33% in experiment [2]; 2.04% in experiment [3]; -5.44% in [4]; -7.47% in the experiment with Trypanosoma cruzi; -10.7% in experiment [5]. In addition, the Percent Effect in experiment [6] is 12%; in the experiment filed under Homo sapiens it was -0.251%; in experiment [7], 4.23%; in experiment [8], 12.8%; in experiment [9] it was -7.33%.
As to `CC(=O)N1CCC2(CC1)COCCN2CCN(C)C`, the Percent Effect in [1] was -1.15%; in [2] it was 5.33%; in experiment [3], 0.268%; in [4], 4.02%; with Trypanosoma cruzi, -4.25%; in experiment [5], -26.3%. Also, the Percent Effect is 3.59% in experiment [6]; -11.5% in the experiment filed under Homo sapiens; 2.08% in experiment [7]; -25% in experiment [8]; -5.07% in experiment [9].
With `Cc1noc(CN2CCOC(CN(C)C)C2)n1` (stereo not given), the Percent Effect in experiment [1] was -2.18%; in [2], 24.3%; in experiment [3], 0.532%; in [4] it was -4.95%; in the experiment with Trypanosoma cruzi, 5.11%; in experiment [5], 2.77%. Besides, the Percent Effect in experiment [6] is 11.3%; in the experiment filed under Homo sapiens, 22.3%; in experiment [7], 5.94%; in experiment [8], 18.3%; in [9], -7.83%.
As for `CCc1ccccc1CN1CC[C@@H](NC(=O)c2cccnc2)[C@H](O)C1`, the Percent Effect in experiment [1] is -2.67%; in experiment [2], 1.39%; in [3], -0.714%; in [4], 6.65%; in the experiment on Trypanosoma cruzi, 8.26%; in experiment [5], 0%. For the same compound, the Percent Effect is 12.8% in experiment [6]; -21.1% in the experiment filed under Homo sapiens; 3.16% in [7]; 10.3% in experiment [8]; -3.67% in experiment [9].
Turning to `COc1cccc(CCC(=O)N2CCCC(n3cc(C)cn3)C2)c1` (stereo not given), the Percent Effect in experiment [1] is 0.219%; in [2] it was -3.8%; in experiment [3] it was 11.1%; in [4], -1.76%; with Trypanosoma cruzi it was -0.923%; in experiment [5] it was 9.25%. In addition, the Percent Effect in experiment [6] was 1.03%; in the experiment listed under Homo sapiens it was -7.62%; in experiment [7] it was -5.21%; in experiment [8] it was 0%; in experiment [9], -20%.
Take `Cc1ccc(C(=O)NC(C)CN2CCCC2=O)c(=O)[nH]1` (stereo not given): the Percent Effect in experiment [1] is -6.8%; in [2], 5.48%; in experiment [3] it was -5.61%; in experiment [4], 0.134%; in the experiment on Trypanosoma cruzi it was -2.94%; in [5], 0.455%. Besides, the Percent Effect in [6] is 12.8%; in the experiment filed under Homo sapiens, 18.2%; in experiment [7], 1.07%; in experiment [8], 2.5%; in experiment [9], -0.198%.
For `Cc1ccc(NC2CCN(C(=O)c3c(C)noc3C)CC2)nn1`, the Percent Effect in [1] is -4.36%; in experiment [2], 13.2%; in experiment [3] it was 0.922%; in [4], 9.85%; in the experiment with Trypanosoma cruzi it was 7.33%; in [5], -0.766%. Also, the Percent Effect in experiment [6] was 3.68%; in the experiment filed under Homo sapiens it was -4.46%; in [7] it was 3.43%; in [8], 12.2%; in experiment [9], -7.4%.
For the compound `Cc1cccc(OCCC(=O)N(C)CCNS(C)(=O)=O)c1C`, the Percent Effect in experiment [1] was -2.9%; in experiment [2], 5.26%; in experiment [3] it was 8.08%; in [4], 6.9%; in the experiment with Trypanosoma cruzi, -4.58%; in experiment [5], -2.37%. For the same compound, the Percent Effect in [6] was 7.96%; in the experiment listed under Homo sapiens, 3.29%; in experiment [7], 2.13%; in experiment [8] it was 13%; in experiment [9], -5.08%.
